# Assay results: PubChem BioAssay (NCATS)
# “And” between values parts separate entries of the source, which are not always exact repeats. Identical values can stand only once. Results filed as inconclusive are left out. The source made the active and inactive calls. The call rests on the fitted dose curve; in most records, active means well fitted inhibition curve with a large enough effect; inconclusive means small, poorly fitted or top-dose-only effect; inactive means flat fitted curve, though single readings scatter.
# Assay: P-glycoprotein substrates identified in KB-8-5-11 adenocarcinoma cell line, qHTS therapeutic library screen (AID 1346987); further: nearly all actives have a fitted effect of over 65% in size
# Details: KB-8-5-11 (P-gp overexpressing) viability, CellTiter-Glo, 72 h; series mostly up to 44.5 µM; activity change, negative = cytotoxicity: at the top concentration
# Summary of the method: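 Human cervical adenocarcinoma KB-8-5-11 cells, selected in colchicine to over-express P-gp and assayed without it, were exposed for 72 h to titrated compounds. An ATP-based luminescent viability signal gave AC50.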
# On the % scale 0 is the no-effect control and ±100 the full control effect; potency means the concentration at half of the fitted maximal effect.
Structure (SMILES),Potency,"activity change, negative = cytotoxicity",outcome
COc1ccc2[nH]c3c(-c4cccc5ccccc45)nccc3c2c1,0.92 µM (active),,
CC1(C)[C@@H](O)CC[C@]2(C)[C@H]3CC=C4[C@@H]5C[C@](C)(C(=O)O)CC[C@]5(C)CC[C@@]4(C)[C@]3(C)CC[C@@H]12,,4.73% (inactive),
COc1c2c(cc3c1-c1c(cc4c(c1OC)OCO4)CC(C)C(C)C3)OCO2 (centres undefined),,-4.87% (inactive),
CC/C=C\[C@H](O)[C@H](O)C1=C(C)C(=O)[C@]2(O1)C(=O)N[C@@](OC)(C(=O)c1ccccc1)[C@@H]2O,,,inactive [at 17.3 µM]
CC(/C=C/C1=CC2=CC(=O)C(C)(O)C(O)C2=CO1)=C\C(C)CCO (centres undefined),,7.59% (inactive),
CCCCOC(=O)NC(=O)C1c2ccccc2Oc2ccccc21,,1.24% (inactive),
CC1=C(COC2OC(CO)C(O)C(O)C2O)C(C(CO)C(=O)O)CC1 (centres undefined),,,inactive
CC(C)C(NC(=O)c1ccc2ccccc2n1)C(=O)NC(CC(=O)O)C(=O)COc1c(F)cccc1F (centres undefined),,,inactive
CCOc1cc(N2CCC(O)CC2)ccc1Nc1ncc2c(n1)N(C1CCCC1)CCC(=O)N2C,11.6 µM (active),,
C[C@@H]([C@@H](O)c1ccc(O)cc1)N1CCC(O)(c2ccccc2)CC1,,-8.99% (inactive),
CC1=C(CO)C(=O)O[C@@H]([C@@H](C)[C@H]2CC[C@H]3[C@@H]4C[C@H]5O[C@]56[C@@H](O)C=CC(=O)[C@]6(C)[C@H]4CC[C@]23C)C1,2.52 µM (active),,
CC(C)c1cc(C(=O)N2CC[C@H](NC(=O)C3CC3)C2)n[nH]1,,-8.08% (inactive),
C/C=C/C1=CC2=C(CO1)C(=O)C(C)(O)C(OC(=O)c1c(C)cc(OC)cc1O)C2 (centres undefined),,-16.2% (inactive),
NC1CCCCN(c2c(F)cc3c(=O)c(C(=O)O)cn(C4CC4)c3c2Cl)C1 (centres undefined),,,inactive [at 17.3 µM]
CC1(C)CCCC2(C)C1CC=C1C(=O)OC(O)C12O (centres undefined),,1.31% (inactive),
C=C1CCC2C(C)(C)C(O)CCC2(C)C1CCC(C)CCO (centres undefined),,-19.3% (inactive),
CN1CCN(c2ccc(C(=O)Nc3n[nH]c4ccc(Cc5cc(F)cc(F)c5)cc34)c(NC3CCOCC3)c2)CC1,16.4 µM (active) and 13 µM (active),,
COc1cccc(-c2cc(NCc3ccc4c(c3)OCO4)nc(N)n2)c1,0.164 µM (active),,
C[C@@H]1O[C@@H](O[C@H]2[C@H](OC(=O)[C@]34CCC(C)(C)C[C@H]3C3=CCC5[C@@]6(C)C[C@H](O)[C@H](O[C@@H]7O[C@H](CO)[C@@H](O)[C@H](O)[C@H]7O)[C@@](C)(CO)C6[C@H](O)C[C@@]5(C)[C@]3(C)CC4)OC[C@H](O)[C@@H]2O)[C@H](O)[C@H](O)[C@H]1O[C@@H]1OC[C@@H](O)[C@H](O[C@@H]2OC[C@](O)(CO)[C@H]2O)[C@H]1O (some centres undefined),,6.69% [at 9.29 µM] (inactive),
CC12CCC(OC3OC(CO)C(O)C(OC4OC(CO)C(O)C(O)C4O)C3O)CC1=CCC1C2CCC2(C)/C(=C3/COC(=O)C3)CCC12O (centres undefined),,-2.53% [at 17.3 µM] (inactive),

Structure (SMILES),Potency,"activity change, negative = cytotoxicity",outcome
C=C1CCC2C(C)(C)CCC[C@]2(C)[C@H]1C/C=C(\CO)C(=O)C(=O)O (some centres undefined),,-9.08% (inactive),
CC1=C(CCC(C)O[C@@H]2O[C@H](CO)[C@@H](O)[C@H](O)[C@H]2O)C(C)(C)CCC1=O (some centres undefined),,,inactive
O=C(O)c1ccccc1NC(=O)N1CCC(c2ccccc2C(F)(F)F)CC1,,-11.2% (inactive),
Cc1cc(Nc2cc(N3CCN(C)CC3)nc(/C=C/c3ccccc3)n2)n[nH]1,7.31 µM (active),,
Cc1nc([C@](C)(O)CO)sc1-c1cnc(N)c(O[C@H](C)c2cc(F)ccc2-n2nccn2)c1,11.6 µM (active),,
COc1ccc(/C=C/C(=O)O[C@@H]2[C@@H](O)[C@H](C)O[C@@H](O[C@H]3[C@@H]4C=CO[C@@H](O[C@H]5O[C@@H](CO)[C@H](O)[C@@H](O)[C@@H]5O)[C@@H]4[C@@]4(CO)O[C@@H]34)[C@@H]2OC(C)=O)cc1,,0.504% [at 17.3 µM] (inactive),
Cc1cc(NC(=O)Nc2ccc(F)c(F)c2)n(-c2ccccc2)n1,,-10.9% (inactive),
C=C(C(=O)O)[C@@H]1CC[C@@]2(C)CC[C@H](O)[C@@]2(C(C)=O)C1,,,inactive
CCCN1CCN(c2ccc(C(=O)NC3(C(=O)NCC#N)CCCCC3)cc2)CC1,,-8.46% (inactive),
CNC(=S)NS(=O)(=O)c1cc(CCNC(=O)c2cc(Cl)ccc2OC)ccc1OC,,8.16% (inactive),
COc1cc2nc(N3CCC(N4CCCCC4)CC3)nc(NC3CCCCCC3)c2cc1OC,5.17 µM (active),,
NCc1c[nH]c(=S)n1[C@@H]1CCc2c(F)cc(F)cc2C1,,6.67% (inactive),
CC[C@H]1OC(=O)[C@](C)(F)C(=O)[C@H](C)[C@@H](O[C@@H]2O[C@H](C)C[C@H](N(C)C)[C@H]2O)[C@](C)(OC)C[C@@H](C)C(=O)[C@@H](C)[C@H]2N(CCCCn3cc(-c4cccc(N)c4)nn3)C(=O)O[C@]12C,,-14.7% (inactive),
Cc1cc(C(=O)N2Cc3cnn(C)c3Nc3ccccc32)ccc1CNC(=O)N1CCC[C@H]1C(=S)N1CCCN(C)CC1,,5.53% (inactive),
FC(F)(F)c1ccc(Nc2nc(-c3c(C(F)(F)F)nc4ccccn34)cs2)cc1,0.461 µM (active),,
CC1(C)CCCC2(C)C1CC(=O)C13CC(CCC12)C(O)(CO)C3 (centres undefined),,-21.3% (inactive),
C[C@@H]1O[C@@H](OC[C@H]2O[C@@H](Oc3cc(O)cc4c3C(=O)C(O)(Cc3ccc(O)cc3)O4)[C@H](O)[C@@H](O)[C@@H]2O)[C@H](O)[C@H](O)[C@H]1O (some centres undefined),,,inactive [at 17.3 µM]
c1ccc(-c2ncc(CN3CCN(c4ncccn4)CC3)[nH]2)cc1,,-12% (inactive),
COC(=O)C12CCC(C)C(C)C1C1=CCC3C4(C)CCC(OC(C)=O)C(C)(C)C4CCC3(C)C1(C)CC2 (centres undefined),,0.509% [at 17.3 µM] (inactive),
